In ChEMBL document CHEMBL2218924, “A broad activity screen in support of a chemogenomic map for kinase signalling research and drug discovery” (Biochem J, 2013) one finds residual activity data, which are given here for 1 molecule.

In experiment [1] the target is Tyrosine-protein kinase SYK (Homo sapiens) (UniProt P43405). The note with it: at 10 µM.
The target in experiment [2] is T1, Mitogen-activated protein kinase kinase kinase 7 (Homo sapiens) (UniProt O43318).
T1 sequence (whole entry): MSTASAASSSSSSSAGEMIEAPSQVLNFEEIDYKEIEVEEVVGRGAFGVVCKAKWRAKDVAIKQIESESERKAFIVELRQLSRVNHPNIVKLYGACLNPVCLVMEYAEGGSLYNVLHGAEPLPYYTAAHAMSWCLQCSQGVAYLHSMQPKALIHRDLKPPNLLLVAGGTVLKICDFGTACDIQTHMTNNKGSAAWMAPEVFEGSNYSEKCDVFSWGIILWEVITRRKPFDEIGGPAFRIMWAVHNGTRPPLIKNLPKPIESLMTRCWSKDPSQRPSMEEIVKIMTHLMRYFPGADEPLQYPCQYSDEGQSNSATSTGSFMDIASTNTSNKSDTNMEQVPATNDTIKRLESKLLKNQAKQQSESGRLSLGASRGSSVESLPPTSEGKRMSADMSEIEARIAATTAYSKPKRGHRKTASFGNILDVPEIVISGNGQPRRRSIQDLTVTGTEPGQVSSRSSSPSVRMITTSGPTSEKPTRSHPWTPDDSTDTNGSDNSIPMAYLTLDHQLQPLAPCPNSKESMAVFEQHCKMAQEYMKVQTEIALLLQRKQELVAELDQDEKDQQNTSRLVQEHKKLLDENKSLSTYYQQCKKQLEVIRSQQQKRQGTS
Conditions: at 1 µM.

Experiment [3] concerns the target T1, Mitogen-activated protein kinase kinase kinase 7 (Homo sapiens). Conditions: at 10 µM.
Experiment [4] concerns the target T2, Serine/threonine-protein kinase TAO1 (Homo sapiens) (UniProt Q7L7X3).
T2 sequence (whole entry): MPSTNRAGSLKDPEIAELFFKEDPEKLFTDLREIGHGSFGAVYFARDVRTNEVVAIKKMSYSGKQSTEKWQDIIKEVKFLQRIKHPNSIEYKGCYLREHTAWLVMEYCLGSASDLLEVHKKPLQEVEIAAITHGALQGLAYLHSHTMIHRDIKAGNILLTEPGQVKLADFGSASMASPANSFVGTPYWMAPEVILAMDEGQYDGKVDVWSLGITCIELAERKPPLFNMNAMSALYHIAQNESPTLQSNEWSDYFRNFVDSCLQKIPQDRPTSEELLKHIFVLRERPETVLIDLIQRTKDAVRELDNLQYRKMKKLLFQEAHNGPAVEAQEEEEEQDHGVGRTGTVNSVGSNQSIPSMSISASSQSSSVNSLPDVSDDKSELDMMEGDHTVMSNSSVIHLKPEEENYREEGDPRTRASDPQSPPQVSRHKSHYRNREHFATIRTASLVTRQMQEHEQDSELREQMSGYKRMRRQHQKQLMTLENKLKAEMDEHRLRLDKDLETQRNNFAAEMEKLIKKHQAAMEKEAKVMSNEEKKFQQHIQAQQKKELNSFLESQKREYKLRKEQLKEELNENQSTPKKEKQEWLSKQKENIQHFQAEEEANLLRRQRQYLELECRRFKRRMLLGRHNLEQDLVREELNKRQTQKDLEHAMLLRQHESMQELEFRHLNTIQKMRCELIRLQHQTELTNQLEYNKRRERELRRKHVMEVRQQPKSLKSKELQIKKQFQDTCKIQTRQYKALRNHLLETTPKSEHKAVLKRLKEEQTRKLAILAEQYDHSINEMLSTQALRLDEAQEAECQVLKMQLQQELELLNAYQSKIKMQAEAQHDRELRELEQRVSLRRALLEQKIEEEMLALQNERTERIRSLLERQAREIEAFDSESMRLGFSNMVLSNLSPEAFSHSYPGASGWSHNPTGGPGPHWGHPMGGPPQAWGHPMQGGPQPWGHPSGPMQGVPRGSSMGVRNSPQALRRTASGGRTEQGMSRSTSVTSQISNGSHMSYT
Conditions: at 1 µM.

The target of experiment [5] is T2, Serine/threonine-protein kinase TAO1 (Homo sapiens). The note with it: at 10 µM.
In experiment [6] the target is T3, Serine/threonine-protein kinase TAO2 (Homo sapiens) (UniProt Q9UL54).
T3 sequence (whole entry): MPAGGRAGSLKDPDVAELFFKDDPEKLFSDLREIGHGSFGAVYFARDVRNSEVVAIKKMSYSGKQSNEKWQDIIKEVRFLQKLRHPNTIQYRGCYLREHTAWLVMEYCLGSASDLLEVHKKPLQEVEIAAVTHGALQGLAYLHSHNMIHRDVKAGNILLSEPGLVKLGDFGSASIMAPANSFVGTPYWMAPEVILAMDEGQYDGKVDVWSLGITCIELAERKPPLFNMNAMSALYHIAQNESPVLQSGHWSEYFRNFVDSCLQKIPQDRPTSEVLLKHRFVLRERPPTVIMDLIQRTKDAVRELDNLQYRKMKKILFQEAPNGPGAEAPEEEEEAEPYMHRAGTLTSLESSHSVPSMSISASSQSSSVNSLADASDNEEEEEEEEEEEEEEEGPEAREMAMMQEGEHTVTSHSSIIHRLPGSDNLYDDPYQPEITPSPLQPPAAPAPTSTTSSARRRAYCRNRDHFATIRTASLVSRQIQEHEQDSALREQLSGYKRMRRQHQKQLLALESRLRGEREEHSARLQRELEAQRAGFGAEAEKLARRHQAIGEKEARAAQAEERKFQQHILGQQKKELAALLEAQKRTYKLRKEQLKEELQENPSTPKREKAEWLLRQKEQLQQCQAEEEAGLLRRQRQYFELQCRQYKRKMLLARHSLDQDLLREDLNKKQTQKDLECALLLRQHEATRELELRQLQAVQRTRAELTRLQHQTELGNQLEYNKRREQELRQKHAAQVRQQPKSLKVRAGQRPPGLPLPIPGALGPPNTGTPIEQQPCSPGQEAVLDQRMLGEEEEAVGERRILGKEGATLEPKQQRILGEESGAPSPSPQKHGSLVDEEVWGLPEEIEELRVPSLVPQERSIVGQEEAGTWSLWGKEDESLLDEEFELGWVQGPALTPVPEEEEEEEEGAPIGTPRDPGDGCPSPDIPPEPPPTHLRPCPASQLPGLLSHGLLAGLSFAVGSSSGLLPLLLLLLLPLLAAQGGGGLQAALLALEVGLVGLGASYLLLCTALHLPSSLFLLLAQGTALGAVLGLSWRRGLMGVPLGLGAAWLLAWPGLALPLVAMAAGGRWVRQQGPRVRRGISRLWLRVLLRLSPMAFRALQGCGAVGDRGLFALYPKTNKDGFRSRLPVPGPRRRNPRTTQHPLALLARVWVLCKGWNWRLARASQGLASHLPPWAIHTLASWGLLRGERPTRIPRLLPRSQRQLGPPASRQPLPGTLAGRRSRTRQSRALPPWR
The note with it: at 1 µM.

In experiment [7] the target is T3, Serine/threonine-protein kinase TAO2 (Homo sapiens). Conditions: at 10 µM.
Experiment [8] addresses T4, Serine/threonine-protein kinase TAO3 (Homo sapiens) (UniProt Q9H2K8).
T4 sequence (whole entry): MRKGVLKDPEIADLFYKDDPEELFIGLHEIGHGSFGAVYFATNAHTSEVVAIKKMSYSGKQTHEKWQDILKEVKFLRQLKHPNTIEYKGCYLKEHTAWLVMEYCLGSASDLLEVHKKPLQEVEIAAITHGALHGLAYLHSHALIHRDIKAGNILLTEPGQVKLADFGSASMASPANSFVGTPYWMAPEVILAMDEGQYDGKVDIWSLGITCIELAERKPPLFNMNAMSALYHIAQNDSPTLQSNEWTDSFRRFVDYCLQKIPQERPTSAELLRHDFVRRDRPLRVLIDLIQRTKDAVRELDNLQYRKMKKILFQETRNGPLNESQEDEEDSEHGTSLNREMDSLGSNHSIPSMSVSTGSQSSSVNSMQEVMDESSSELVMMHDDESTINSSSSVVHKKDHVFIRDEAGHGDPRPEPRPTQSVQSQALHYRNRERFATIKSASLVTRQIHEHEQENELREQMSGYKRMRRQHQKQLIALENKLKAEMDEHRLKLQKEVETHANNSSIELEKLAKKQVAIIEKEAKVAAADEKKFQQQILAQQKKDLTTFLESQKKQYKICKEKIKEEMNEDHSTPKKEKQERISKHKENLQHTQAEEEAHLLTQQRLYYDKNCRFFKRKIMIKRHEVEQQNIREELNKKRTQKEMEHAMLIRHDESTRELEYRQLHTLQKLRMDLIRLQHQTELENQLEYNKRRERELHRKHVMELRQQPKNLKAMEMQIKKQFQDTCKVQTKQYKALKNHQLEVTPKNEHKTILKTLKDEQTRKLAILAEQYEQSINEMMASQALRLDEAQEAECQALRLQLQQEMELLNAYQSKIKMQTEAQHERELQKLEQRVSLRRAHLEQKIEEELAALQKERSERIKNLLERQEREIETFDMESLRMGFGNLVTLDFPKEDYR
Conditions: at 1 µM.

For experiment [9], the target named is T4, Serine/threonine-protein kinase TAO3 (Homo sapiens). Conditions: at 10 µM.

As for `Cc1cc2ncc(-c3ccccc3)nc2cc1C`, the residual activity stood at 108% in experiment [1]; 96% in experiment [2]; 95% in experiment [3]; 109% in experiment [4]; 101% in experiment [5]; 106% in [6]. Besides, the residual activity was found to be 91% in experiment [7], 100% in [8] and 101% in experiment [9].
